Test results taken from PubChem BioAssay AID1159580 (chemical genetic matrix, 2015).
Where “and” joins values, the source holds several entries; their conditions need not be identical. Identical values can stand only once. Among all 5,500 compounds or so, about 2,000 (36%) were called active. Another 18% or so got no clear call; they are omitted. Rule as the data show it: active = normalized growth mostly below about 0.91 (no sharp cut-off); inconclusive = no clear call, values can overlap the other calls; inactive = mostly above about 0.92. The list shows a part of the results.

Assay: chemical genetic growth profiling, strain panel (AID 1159580);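 also: tested at 20 µM; growth read once vehicle control cultures reached saturation at 30 °C; 1 = growth at the plate median or of vehicle wells; lower values mean less growth of the strain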
Conditions: S. cerevisiae deletion strains, growth OD

Measured: normalized growth

CC(=O)OCC(=O)[C@@]1(O)CCC2C3CCC4=CC(=O)C=CC4(C)C3[C@@H](O)C[C@@]21C (stereo partly drawn)
inactive: locus YAL021C, strain ccr4, stronger effect = lower value 1 | locus YAL026C, strain drs2, stronger effect = lower value 1 | locus YAL030W, strain snc1, stronger effect = lower value 0.997 | locus YBL061C, strain skt5, stronger effect = lower value 0.996 | locus YBR009C, strain hhf1, stronger effect = lower value 1.01 | locus YBR021W, strain FUR4, stronger effect = lower value 1.02 | locus YBR023C, strain chs3, stronger effect = lower value 0.994 | locus YBR171W, strain sec66, stronger effect = lower value 0.973 | locus YBR229C, strain ROT2, stronger effect = lower value 1.01 | locus YBR231C, strain swc5, stronger effect = lower value 0.978 | locus YBR279W, strain paf1, stronger effect = lower value 0.993 | locus YCL011C, strain gbp2, stronger effect = lower value 0.996 | locus YCL016C, strain dcc1, stronger effect = lower value 1.01 | locus YCL029C, strain bik1, stronger effect = lower value 1.02 | locus YCL061C, strain MRC1, stronger effect = lower value 0.997 | locus YCL069W, strain vba3, stronger effect = lower value 1 | locus YCR088W, strain abp1, stronger effect = lower value 0.998 | locus YDL005C, strain med2, stronger effect = lower value 0.992 | locus YDL035C, strain GPR1, stronger effect = lower value 1.02 | locus YDL040C, strain nat1, stronger effect = lower value 1 | locus YDL074C, strain BRE1, stronger effect = lower value 1.02 | locus YDL101C, strain DUN1, stronger effect = lower value 1 | locus YDL134C, strain PPH21, stronger effect = lower value 1.01 | locus YDL185W, strain tfp1, stronger effect = lower value 1.02 | locus YDL192W, strain arf1, stronger effect = lower value 1.02 | locus YDR001C, strain nth1, stronger effect = lower value 1 | locus YDR069C, strain doa4, stronger effect = lower value 0.99 | locus YDR101C, strain arx1, stronger effect = lower value 1.02 | locus YDR137W, strain rgp1, stronger effect = lower value 0.978 | locus YDR150W, strain NUM1, stronger effect = lower value 1 | locus YDR159W, strain sac3, stronger effect = lower value 1 | locus YDR162C, strain NBP2, stronger effect = lower value 1.01 | locus YDR195W, strain ref2 0.984 | locus YDR297W, strain sur2, stronger effect = lower value 0.992 | locus YDR318W, strain mcm21, stronger effect = lower value 1.03 | locus YDR334W, strain swr1, stronger effect = lower value 1 | locus YDR335W, strain msn5, stronger effect = lower value 1 | locus YDR388W, stronger effect = lower value 1.02 | locus YDR392W, strain spt3, stronger effect = lower value 1.02 | locus YDR502C, strain sam2, stronger effect = lower value 1.01 | locus YEL003W, strain gim4, stronger effect = lower value 0.998 | locus YEL037C, strain rad23, stronger effect = lower value 1 | locus YEL061C, strain CIN8 (second series), stronger effect = lower value 0.98 | locus YEL061C, strain CIN8, stronger effect = lower value 1 | locus YER015W, strain faa2, stronger effect = lower value 0.996 | locus YER016W, strain bim1, stronger effect = lower value 1.01 | locus YER110C, stronger effect = lower value 1.01 | locus YER111C, strain swi4, stronger effect = lower value 0.996 | locus YER155C, strain BEM2 (second series), stronger effect = lower value 0.978 | locus YER155C, strain BEM2, stronger effect = lower value 1 | locus YER167W, strain BCK2, stronger effect = lower value 1.01 | locus YFR010W, strain ubp6, stronger effect = lower value 0.993 | locus YGL078C, strain dbp3, stronger effect = lower value 1.01 | locus YGL086W, strain mad1, stronger effect = lower value 1 | locus YGL167C, strain pmr1, stronger effect = lower value 0.999 | locus YGL173C, strain kem1, stronger effect = lower value 0.992 | locus YGL227W, strain vid30, stronger effect = lower value 1 | locus YGL240W, strain doc1, stronger effect = lower value 0.972 | locus YGL248W, strain PDE1, stronger effect = lower value 1.01 | locus YGL253W, strain hxk2, stronger effect = lower value 1.01 | locus YGR135W, strain pre9, stronger effect = lower value 1.02 | locus YGR252W, strain gcn5, stronger effect = lower value 1.05 | locus YHR013C, strain ard1, stronger effect = lower value 0.978 | locus YHR027C, strain rpn1, stronger effect = lower value 1 | locus YHR030C, strain SLT2, stronger effect = lower value 1 and 0.977 | locus YHR079C, strain IRE1 (second series), stronger effect = lower value 1.02 | locus YHR079C, strain IRE1, stronger effect = lower value 0.964 | locus YHR094C, strain hxt1, stronger effect = lower value 1.01 | locus YHR129C, strain ARP1, stronger effect = lower value 1 | locus YHR142W, strain chs7, stronger effect = lower value 0.989 | locus YHR200W, strain rpn10, stronger effect = lower value 1.01 | locus YIL066C, strain RNR3, stronger effect = lower value 1.01 | locus YIL073C, strain SPO22, stronger effect = lower value 1.03 | locus YIL125W, strain kgd1, stronger effect = lower value 1.01 | locus YIR030C, strain dcg1, stronger effect = lower value 1.02 | locus YJL092W, strain hpr5, stronger effect = lower value 0.995 | locus YJL095W, strain BCK1 (second series), stronger effect = lower value 0.995 | locus YJL095W, strain BCK1, stronger effect = lower value 1.03 and 0.993 | locus YJL115W, strain asf1, stronger effect = lower value 0.994 | locus YJL129C, strain trk1, stronger effect = lower value 0.97 | locus YJL134W, strain LCB3, stronger effect = lower value 1.01 | locus YJL154C, strain vps35, stronger effect = lower value 0.996 | locus YJL164C, strain tpk1, stronger effect = lower value 1.01 | locus YJL166W, strain qcr8, stronger effect = lower value 0.951 | locus YJL168C, strain set2, stronger effect = lower value 1.02 | locus YJL187C, strain SWE1 (second series), stronger effect = lower value 1.01 | locus YJR043C, strain POL32, stronger effect = lower value 1.01 | locus YJR066W, strain TOR1, stronger effect = lower value 0.935
